Reference: the supplement of paper PMC8285479
± gives the standard deviation of the averaged measurements. The full ranking holds about 1,900 compounds; the median of “normalised cell viability (NPI; 0 = phenylarsine oxide control, 1 = DMSO control)” is about 1, and the lowest 2% start at about 0.039. The list comes from a sample in which the lowest values are over-represented; it also holds similar structures and randomly drawn compounds.

Test system: NCI-H1944
Assay: normalised cell viability (NPI; 0 = phenylarsine oxide control, 1 = DMSO control) (fraction of DMSO control); NCI-H1944 is a non-small cell lung cancer line; higher = more viable cells (less compound toxicity)
Settings: 6 days
[1] = glucocorticoid arm: hydrocortisone 2.75 uM co-treatment, compound 1 µM
[2] = glucocorticoid arm: hydrocortisone 2.75 uM co-treatment, compound 5 µM
[3] = glucocorticoid arm: hydrocortisone 2.75 uM pre-treated 2 days and continued, compound 1 µM
[4] = glucocorticoid arm: hydrocortisone 2.75 uM pre-treated 2 days and continued, compound 5 µM
[5] = glucocorticoid arm: vehicle, compound 1 µM
[6] = glucocorticoid arm: vehicle, compound 5 µM
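Note: CTB read-out in 384-well plates, triplicate wells, NPI normalised per plate against 1 µM phenylarsine oxide (0) and 0.1% DMSO (1) controls.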

Structure (SMILES) | normalised cell viability [1] | normalised cell viability [2] | normalised cell viability [3] | normalised cell viability [4] | normalised cell viability [5] | normalised cell viability [6]
CCCCCCCCCC(=O)NC(CN1CCOCC1)[C@H](O)c1ccccc1 (mixture of isomers) | 1.01 | 0.9997 ± 0.0096 | 1.02 ± 0.026 | 1.01 ± 0.024 | 1.01 | 0.997 ± 0.014
CC(C)C[C@H](NC(=O)[C@H](CCc1ccccc1)NC(=O)CN1CCOCC1)C(=O)N[C@@H](Cc1ccccc1)C(=O)N[C@@H](CC(C)C)C(=O)[C@@]1(C)CO1 [Carfilzomib] | 0.0119 ± 0.0019 | 0.198 ± 0.017 | 0.652 ± 0.035 | 0.986 ± 0.013 | 0.00203 ± 0.0017 | 0.0026 ± 0.00057
CNC(=N)NCCC[C@H](N)C(=O)O [NG-Monomethyl-L-arginine acetate] | 1.001 ± 0.009 | 0.985 ± 0.022 | 1.001 ± 0.0081 | 0.879 ± 0.24 | 0.9883 ± 0.0097 | 0.991 ± 0.0079
S=C=Nc1cccc(NC(=S)NCCCCNC(=S)Nc2cccc(N=C=S)c2)c1 | 1.04 ± 0.04 | 1.05 ± 0.015 | 1.02 ± 0.033 | 1.04 ± 0.032 | 1.017 ± 0.0058 | 1.003 ± 0.0058
CCc1cccc(N(C)C(=N)Nc2cccc3ccccc23)c1 | 0.999 ± 0.027 | 0.918 ± 0.012 | 1.006 ± 0.0069 | 0.967 ± 0.013 | 1.003 ± 0.0064 | 1.01 ± 0.01
COc1ccc2c(c1)c(CC(=O)O)c(C)n2Cc1ccc(F)cc1 [1-(4-Fluorobenzyl)-5-methoxy-2-methylindole-3-acetic acid] | 0.987 ± 0.014 | 0.977 ± 0.017 | 0.983 ± 0.028 | 0.982 ± 0.013 | 0.9717 ± 0.0076 | 0.974 ± 0.0027
COC(=O)Nc1ccc(-c2nc(N3CCOCC3)c3cnn(C4CCN(C(=O)OC)CC4)c3n2)cc1 | 0.505 ± 0.038 | 0.753 ± 0.013 | 0.563 ± 0.029 | 0.769 ± 0.067 | 0.476 ± 0.02 | 0.924 ± 0.015
CN(C)C1CCN(C(=O)c2ccc(NC(=O)Nc3ccc(-c4nc(N5CCOCC5)nc(N5CCOCC5)n4)cc3)cc2)CC1 | 0.231 ± 0.011 | 0.105 ± 0.0056 | 0.311 ± 0.026 | 0.147 ± 0.012 | 0.0929 ± 0.0075 | 0.0212 ± 0.0032
CCn1nnc2c(N3CCOCC3)nc(-c3ccc(NC(=O)Nc4ccc(C(=O)N5CCN(C)CC5)cc4)cc3)nc21 | 0.201 ± 0.0067 | 0.375 ± 0.015 | 0.287 ± 0.01 | 0.543 ± 0.024 | 0.077 ± 0.01 | 0.22 ± 0.016
C=CS(=O)(=O)NC1CCN(C(=O)CNc2cc(I)c(Cl)cc2OC)CC1 [K-Ras(G12C) inhibitor 9] | 1.03 ± 0.01 | 1.07 ± 0.029 | 1.04 | 1.04 ± 0.025 | 0.993 ± 0.0036 | 0.996 ± 0.014
C[N+](C)(C)CC=O [Betaine aldehyde chloride] | 0.9877 ± 0.0021 | 0.993 ± 0.012 | 0.9913 ± 0.0081 | 0.993 ± 0.0085 | 0.9647 ± 0.0015 | 0.9803 ± 0.0015
NC[C@@H](O)c1ccc(O)c(O)c1 [L(-)-Norepinephrine bitartrate] | 1 ± 0.018 | 0.971 ± 0.011 | 1 ± 0.021 | 0.968 ± 0.0085 | 0.98 ± 0.017 | 0.9767 ± 0.0011
Nc1nc2c(nc(Br)n2C2OC3COP(=O)(O)O[C@@H]3C2O)c(=O)[nH]1 (stereo partly specified) [8-Bromo-cGMP sodium] | 1.023 ± 0.0058 | 1.02 | 1.02 ± 0.01 | 1 ± 0.028 | 1.01 ± 0.011 | 1.01 ± 0.015
CCN(CC)CCCC(C)Nc1nc(C)cc(Nc2ccc3nc(C)cc(N)c3c2)n1 (stereo unspecified) | 0.845 ± 0.0082 | 0.444 ± 0.019 | 0.888 ± 0.01 | 0.688 ± 0.036 | 1 ± 0.013 | 0.119 ± 0.0062
CCc1ccc(OCc2ccccc2C(=O)Nc2ccc3nc(C)cc(N)c3c2)cc1 | 1.04 ± 0.011 | 0.00134 ± 0.00041 | 1.05 ± 0.017 | 0.00123 ± 0.00019 | 1.023 ± 0.0058 | 0.00113 ± 0.0006
Cc1cc([C@@H](C)Nc2ccccc2C(=O)O)c2nc(N3CCOCC3)cc(=O)n2c1 | 0.878 ± 0.043 | 0.764 ± 0.062 | 0.879 ± 0.023 | 0.791 ± 0.03 | 0.9667 ± 0.0091 | 0.899 ± 0.035
CCCC(CCC)C(=O)NO [Valproic acid hydroxamate] | 1 ± 0.022 | 1.01 ± 0.022 | 1.01 ± 0.016 | 1.02 ± 0.016 | 0.9982 ± 0.0077 | 0.9988 ± 0.0092
NC1CCN(O)C1=O (racemic) | 0.983 ± 0.011 | 0.999 ± 0.011 | 0.9857 ± 0.0051 | 0.984 ± 0.023 | 0.985 ± 0.013 | 0.98733 ± 0.00058
CC(C)C[C@H](NC(=O)CNC(=O)c1cc(Cl)ccc1Cl)B(O)O | 0.978 ± 0.0095 | 0.886 ± 0.03 | 1.04 ± 0.01 | 1.04 ± 0.011 | 0.311 ± 0.032 | 0.0506 ± 0.0038
CC(C)C[C@H](NC(=O)CNC(=O)c1cc(Cl)ccc1Cl)B1OC(=O)CC(CC(=O)O)(C(=O)O)O1 (stereo partly specified) | 0.98 ± 0.014 | 0.835 ± 0.018 | 1.047 ± 0.0058 | 1.04 ± 0.015 | 0.263 ± 0.024 | 0.0378 ± 0.0053
CCCCCCCCCCCCCCCCCCNC(=O)OCC(COP(=O)([O-])OCC[n+]1ccsc1)OC (stereo unspecified) | 0.9967 ± 0.0035 | 1.02 ± 0.011 | 1.02 ± 0.024 | 1.01 ± 0.015 | 0.997 ± 0.0017 | 0.82 ± 0.33
COc1ccc(CCNC[C@@H](O)c2ccc(O)cc2)cc1OC [R(-)-Denopamine] | 1.01 ± 0.01 | 1.017 ± 0.0058 | 1.02 ± 0.017 | 1.013 ± 0.0058 | 1.01 | 1.01 ± 0.014
c1cncc(CN2CCC(n3ncc4c(N5CCOCC5)nc(-c5ccc6[nH]ccc6c5)nc43)CC2)c1 | 0.773 ± 0.022 | 0.532 ± 0.036 | 0.743 ± 0.027 | 0.615 ± 0.036 | 0.542 ± 0.035 | 0.24 ± 0.0038
Cc1nc(Nc2n[nH]c3c2CN(C(=O)N[C@H](CN(C)C)c2ccccc2)C3(C)C)c2sccc2n1 | 0.832 ± 0.033 | 0.29 ± 0.072 | 1.05 ± 0.015 | 0.763 ± 0.02 | 0.12 ± 0.011 | 0.0302 ± 0.0031
CC(C)CC(=O)Nc1n[nH]c2c1CN(C(=O)C1CCN(C)CC1)C2(C)C | 0.8357 ± 0.0074 | 0.369 ± 0.0055 | 0.968 ± 0.0056 | 0.962 ± 0.036 | 0.365 ± 0.023 | 0.0459 ± 0.004
N=C1Sc2ccccc2C2=NCCCN12 | 1.017 ± 0.0058 | 1.01 ± 0.031 | 1.02 ± 0.011 | 0.86 ± 0.28 | 1.002 ± 0.0068 | 1.02 ± 0.015
